Laboratory results as given in ChEMBL document CHEMBL2218924, “A broad activity screen in support of a chemogenomic map for kinase signalling research and drug discovery” (Biochem J, 2013).

How the values were obtained:
[1] = target: Protein kinase C delta type (Homo sapiens) (UniProt Q05655); details: at 10 µM
[2] = target: T1, Protein kinase C epsilon type (Homo sapiens) (UniProt Q02156); details: at 1 µM
T1 sequence (whole entry): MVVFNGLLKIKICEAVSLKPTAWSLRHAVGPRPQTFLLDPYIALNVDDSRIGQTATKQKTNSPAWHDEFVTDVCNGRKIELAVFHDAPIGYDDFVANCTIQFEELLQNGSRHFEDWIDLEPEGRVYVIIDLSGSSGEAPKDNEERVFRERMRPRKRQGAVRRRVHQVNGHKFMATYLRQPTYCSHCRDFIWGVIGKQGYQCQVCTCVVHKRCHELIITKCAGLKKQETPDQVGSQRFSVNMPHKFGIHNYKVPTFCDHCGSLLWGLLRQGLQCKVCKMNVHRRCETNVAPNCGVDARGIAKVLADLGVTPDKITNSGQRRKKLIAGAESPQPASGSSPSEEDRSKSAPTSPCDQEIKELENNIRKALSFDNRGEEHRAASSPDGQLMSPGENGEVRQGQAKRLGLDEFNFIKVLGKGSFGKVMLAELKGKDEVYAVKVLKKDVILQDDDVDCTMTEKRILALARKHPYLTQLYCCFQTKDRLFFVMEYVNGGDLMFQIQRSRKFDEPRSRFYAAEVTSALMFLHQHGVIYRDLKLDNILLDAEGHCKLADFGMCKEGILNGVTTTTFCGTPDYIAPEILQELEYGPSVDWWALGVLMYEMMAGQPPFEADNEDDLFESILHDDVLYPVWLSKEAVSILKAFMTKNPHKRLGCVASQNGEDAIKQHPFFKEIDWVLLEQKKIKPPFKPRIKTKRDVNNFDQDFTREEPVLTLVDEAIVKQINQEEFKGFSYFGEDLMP

[3] = target: T1, Protein kinase C epsilon type (Homo sapiens); details: at 10 µM

Sequence of Protein kinase C delta type (Homo sapiens) (Q05655 whole entry, looked up): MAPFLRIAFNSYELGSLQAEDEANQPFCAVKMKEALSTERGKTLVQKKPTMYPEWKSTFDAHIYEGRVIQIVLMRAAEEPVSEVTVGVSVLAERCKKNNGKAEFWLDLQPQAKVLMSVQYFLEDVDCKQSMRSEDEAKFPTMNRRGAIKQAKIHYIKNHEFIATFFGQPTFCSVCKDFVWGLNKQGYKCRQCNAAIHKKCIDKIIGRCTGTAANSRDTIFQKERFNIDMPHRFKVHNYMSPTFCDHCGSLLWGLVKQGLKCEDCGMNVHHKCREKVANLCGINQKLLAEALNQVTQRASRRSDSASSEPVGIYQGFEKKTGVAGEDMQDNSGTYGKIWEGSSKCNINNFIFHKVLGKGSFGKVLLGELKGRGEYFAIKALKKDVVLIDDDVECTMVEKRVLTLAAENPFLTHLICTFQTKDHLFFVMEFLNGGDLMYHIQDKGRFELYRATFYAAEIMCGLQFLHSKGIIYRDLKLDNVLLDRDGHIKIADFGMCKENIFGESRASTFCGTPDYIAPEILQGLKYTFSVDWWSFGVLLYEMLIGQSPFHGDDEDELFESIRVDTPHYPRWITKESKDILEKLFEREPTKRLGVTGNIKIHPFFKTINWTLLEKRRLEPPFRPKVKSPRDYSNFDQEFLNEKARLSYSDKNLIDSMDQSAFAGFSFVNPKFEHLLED

Structure (SMILES)	residual activity [1]	residual activity [2]	residual activity [3]
CC(C)(C)c1cc(C=C(C#N)C#N)cc(Br)c1O	97%	108%	
O=[N+]([O-])/C=C/c1ccc2c(c1)OCO2	95%	81%	81%
C[S+]([O-])c1ccc(-c2nc(-c3ccc(F)cc3)c(-c3ccncc3)[nH]2)cc1 (centres undefined)	105%	125%	105%
COc1ccc2c(c[n+](C)c3c4cc5c(cc4ccc23)OCO5)c1OC		88%	78%
O=C1Nc2ccc3ncsc3c2/C1=C/c1c[nH]cn1	5%	27%	9%
COc1cc2ncnc(Nc3ccc(OCc4ccccc4)cc3)c2cc1OC	106%	104%	119%
CCc1nc(-c2ccc(OC)cc2)[nH]c1-c1ccncc1	105%	104%	109%
COC(=O)[C@@]1(O)C[C@H]2O[C@]1(C)n1c3ccccc3c3c4c(c5c6ccccc6n2c5c31)C(=O)NC4	3%	51%	10%
COc1cc(OC)c(/C=C2\C(=O)Nc3ccccc32)c(OC)c1		95%	107%
O=c1[nH]c2ccccc2n1C1CCN(Cc2ccc(-c3nc4cc5[nH]cnc5cc4nc3-c3ccccc3)cc2)CC1	111%	87%	100%
c1cc(-c2cnn3cc(-c4ccc(OCCN5CCCCC5)cc4)cnc23)ccn1			103%
CC(C)[C@H](CO)Nc1nc(Nc2cccc(Cl)c2)c2ncn(C(C)C)c2n1			92%
COc1ccc2c(c1)/C(=C/c1cnc[nH]1)C(=O)N2	61%		80%
CCn1cnc2c(Nc3cccc(Cl)c3)nc(N[C@@H]3CCCC[C@@H]3N)nc21	59%	100%	80%
